These results are taken from PMC4336329 (PLoS ONE, 2015).

Structures are written as SMILES. Out of some 310,000 compounds screened, about 2,200 (0.71%) showed an effect of 50% or more. Effects have a minus sign here. This excerpt belongs to a sample that is enriched for strong results.

In the test the target is human ether-à-go-go-related gene (hERG) potassium channel (human, UniProt Q12809). Nature of the test: primary screen, population patch clamp on CHO cells stably expressing hERG; higher = less effect of the substance.
Chain of human ether-à-go-go-related gene (hERG) potassium channel (Q12809 whole entry, looked up): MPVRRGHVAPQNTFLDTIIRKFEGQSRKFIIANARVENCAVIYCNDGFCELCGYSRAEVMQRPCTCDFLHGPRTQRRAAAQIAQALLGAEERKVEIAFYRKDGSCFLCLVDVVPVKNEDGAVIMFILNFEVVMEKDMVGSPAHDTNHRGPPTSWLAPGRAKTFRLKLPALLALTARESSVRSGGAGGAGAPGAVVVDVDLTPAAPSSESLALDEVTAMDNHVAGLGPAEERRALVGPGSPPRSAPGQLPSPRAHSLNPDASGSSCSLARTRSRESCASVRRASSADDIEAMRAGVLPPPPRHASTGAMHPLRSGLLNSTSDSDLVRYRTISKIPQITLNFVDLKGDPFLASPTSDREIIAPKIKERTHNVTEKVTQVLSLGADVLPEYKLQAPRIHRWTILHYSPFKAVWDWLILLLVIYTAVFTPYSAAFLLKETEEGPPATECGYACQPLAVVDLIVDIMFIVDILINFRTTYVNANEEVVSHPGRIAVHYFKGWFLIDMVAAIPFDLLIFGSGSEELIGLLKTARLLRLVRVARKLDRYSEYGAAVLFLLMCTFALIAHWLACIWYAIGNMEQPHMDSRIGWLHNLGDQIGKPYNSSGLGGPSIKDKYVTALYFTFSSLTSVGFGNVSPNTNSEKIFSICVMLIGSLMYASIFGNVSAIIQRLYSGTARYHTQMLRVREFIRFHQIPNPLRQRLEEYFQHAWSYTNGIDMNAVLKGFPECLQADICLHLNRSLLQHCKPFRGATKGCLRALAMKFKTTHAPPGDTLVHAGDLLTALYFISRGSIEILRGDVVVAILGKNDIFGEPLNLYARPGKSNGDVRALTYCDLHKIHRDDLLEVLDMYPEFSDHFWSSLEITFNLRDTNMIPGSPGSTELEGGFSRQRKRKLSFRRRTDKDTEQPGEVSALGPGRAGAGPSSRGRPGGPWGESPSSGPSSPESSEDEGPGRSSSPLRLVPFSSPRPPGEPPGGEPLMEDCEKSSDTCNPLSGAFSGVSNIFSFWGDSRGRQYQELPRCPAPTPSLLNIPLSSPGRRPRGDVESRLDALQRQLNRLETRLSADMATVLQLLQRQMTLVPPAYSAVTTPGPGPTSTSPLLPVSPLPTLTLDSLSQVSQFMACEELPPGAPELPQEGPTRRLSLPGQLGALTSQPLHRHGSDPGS
In the case of `N/C(Cc1ccc([N+](=O)[O-])cc1)=N\OC(=O)c1ccc(Br)cc1`, the “hERG current change (%, negative = inhibition) at 1uM” value is listed as -3.44%.
The same measure for `CC(C1CC2CCC1C2)n1c(COc2ccccc2F)nnc1SCC(N)=O` (stereo not shown): -1.9%.
Take `O=C(c1c(F)cccc1F)N1CCN(c2ncccn2)CC1`: the “hERG current change (%, negative = inhibition) at 1uM” value is given as 12.5%.
The same measure for `CCCCc1cc(=O)oc2cc(C)cc(OCC(=O)NCc3ccncc3)c12`: -73.8%.
Consider `COc1ccc(CCNc2nc(-c3cccnc3)nc3ccccc23)cc1OC`, for which the “hERG current change (%, negative = inhibition) at 1uM” value is 9.94%.
The same measure for `N#Cc1ccc(OCC(O)CN2CCN(c3ncc(C(F)(F)F)cc3Cl)CC2)cc1` (stereo not shown): -81.4%; for `COc1ccc(Sc2ccc(NC(=O)c3ccccc3Cl)cc2C#N)cc1`: 8.52%.
The value for `CN(C)CCCN(C(=O)c1ccco1)c1nc2ccc(F)cc2s1.Cl` was -37.4%.
The value for `O=C(CSCc1ccccn1)Nc1ccccc1` was -0.275%.
For the compound `CCN(CC)CCN(C(=O)C1=COCCO1)c1nc2cc(C)cc(C)c2s1.Cl`, the “hERG current change (%, negative = inhibition) at 1uM” value is -36.7%.
With `COc1ccc(S(=O)(=O)NCCC(C)C)cc1C`, the “hERG current change (%, negative = inhibition) at 1uM” value is given as 4.62%.
On to `CC1CCc2c(sc3nc(CN4CCN(S(=O)(=O)c5ccccc5[N+](=O)[O-])CC4)[nH]c(=O)c23)C1` (stereo not shown), for which the “hERG current change (%, negative = inhibition) at 1uM” value worked out at -0.366%.
The value for `CCOC(=O)N1CCN(c2nc(-c3ccc(Cl)cc3)cs2)CC1` was -8.51%; that for `O=C(c1cc2cc(F)ccc2[nH]1)N(Cc1cccnc1)CC1CCCN(C2CCCCC2)C1` (stereo not shown) was -81%.
The same measure for `COc1cc(O)c(C(CCN2CCN(c3ccccc3)CC2)c2ccc3c(c2)OCO3)c(OC)c1` (stereo not shown): 5.8%; for `CCOC(=O)c1ccc2c(c1)n(CC)c(C)[n+]2CC.[I-]`: 1.24%.
For `CC(=O)Nc1ccc(S(=O)(=O)N2CCN(c3cc(C)nc4ncnn34)CC2)cc1`, the “hERG current change (%, negative = inhibition) at 1uM” value is -9.05%.
The same measure for `CC[C@]12CCCN3CCc4c(n(c5ccccc45)[C@](O)(C(=O)OC)C1)[C@@H]32`: -69.4%; for `Cc1cccc(OCC(=O)Nc2ccc3c(c2)nc(CCN2CCN(C)CC2)n3C)c1`: -6.31%; for `COc1ccc(Nc2nnc(C)c3ccccc23)cc1C(N)=O`: 16.1%.
The value for `CCn1c(CNC(=O)c2ccc(OC)c(OC)c2)nnc1SCC(=O)Nc1ccc(OC)cc1` was 6.99%; that for `CCOC(=O)N1CCN(Cc2nc(N)nc(Nc3ccc(OCC)cc3)n2)CC1` was -56%; that for `COc1ccc(OCCNC(=O)/C=C/c2ccc([N+](=O)[O-])cc2)cc1` was -59.9%.
The value for `COc1ccc(/C=C(/NC(=O)c2ccccc2)C(=O)N2CCCC2)cc1` was 6.1%; that for `OCCOc1cccc(CN2CCC(CO)(CCOc3ccccc3)CC2)c1` was -2.72%; that for `O=C(Nc1cccc(Cl)c1)NC1CCS(=O)(=O)C1` (stereo not shown) was 12.9%.
On to `COC(=O)C1(C)Cc2cc(OC(C)=O)c(OC(C)=O)cc2N1` (stereo not shown), for which the “hERG current change (%, negative = inhibition) at 1uM” value is on record as 11.7%.
The value for `CC1CCN(CCc2nc3cc(NC(=O)COc4ccc(Cl)cc4)ccc3n2C)CC1` was -60.7%; that for `CCOC(=O)C1(CCOc2ccccc2)CCN(Cc2cnc(C)s2)CC1` was -18.8%; that for `Cc1cccc(C)c1OCC(O)CN.Cl.O` (stereo not shown) was 10.5%.
The same measure for `COc1ccc(CCn2c(=N)c(C(=O)NC3CCCC3)cc3c(=O)n4cccc(C)c4nc32)cc1`: -79.9%; for `CN(Cc1ccc(F)cc1)C(=O)c1ccc(NC(=O)CC2SC(N3CCCC3)=NC2=O)cc1` (stereo not shown): 8.82%.
The same measure for `COc1ccc(N(C(=O)Cn2nnc3ccccc32)C(C(=O)NC(C)(C)C)c2ccc(OC)c(O)c2)cc1` (stereo not shown): 14.6%.
`O=c1[nH]c(Cn2nnc(-c3ccccc3)n2)nc2scc(-c3ccccc3)c12`: the “hERG current change (%, negative = inhibition) at 1uM” value was 13.1%.
The value for `CCOc1ccc(C(=O)n2cnnc2N)cc1` was 16.9%; that for `O=C(c1cc2ccccc2oc1=O)N1CCN(C(=O)C2CCCO2)CC1` (stereo not shown) was 4.25%; that for `COc1ccc(CN2CCC(CO)(CCOc3ccccc3)CC2)cc1C` was -77.6%.
The value for `CC(=O)Oc1ccc(-c2cccc(C(=O)NCCO)c2)cc1` was 16.3%; that for `COc1ccc2nc(NC(=O)c3ccoc3C)sc2c1` was 17.6%.
The value for `CCOC(=O)c1ccc(NC(=S)N(CCCN(CC)CC)Cc2ccco2)cc1` was -57.9%; that for `Cc1ccccc1OCC(O)CN1CCN(C)CC1.Cl` (stereo not shown) was 5.66%; that for `O=C(Nc1nnc(-c2ccccc2)s1)c1ccccc1F` was 13.3%.
With `CCCCN1C(=N)C(CC)(CC)C(=O)NC1=O.Cl`, the “hERG current change (%, negative = inhibition) at 1uM” value is on record as 27.4%.
Turning to `CN(C)S(=O)(=O)N1CCC(CO)(CCc2ccccc2)CC1`, the “hERG current change (%, negative = inhibition) at 1uM” value is 12%.
In the case of `O=S(=O)(c1ccc(Cl)cc1)N1CCC(O)(CN2CCN(Cc3ccccc3)CC2)CC1`, the “hERG current change (%, negative = inhibition) at 1uM” value is -75.6%.
The same measure for `O=[N+]([O-])c1ccccc1S(=O)(=O)N1CCN(C2CCN(Cc3ccccc3)CC2)CC1`: -18.2%; for `O=[N+]([O-])c1cccc2ccc(/C=C/c3ccc(Cl)cc3)nc12`: 1.88%.
The value for `CCOC(=O)C(C)Oc1cccc2c(=O)n(CC(=O)N3CCCc4ccccc43)ccc12` (stereo not shown) was 15.8%; that for `O=C(CN(C1CCCCC1)S(=O)(=O)c1ccc(Cl)cc1)NCc1cccnc1` was -60.6%; that for `CCn1c(SCC(=O)c2ccc3c(c2)OCCO3)nnc1C(C)C` was 7.74%.
The same measure for `COc1cc2c(cc1OC)CN(S(C)(=O)=O)CC2`: 16.5%; for `O=C(Nc1ccc(Oc2ccc(Cl)cc2)cc1)c1ncn[nH]1`: 2.59%; for `O=C(NCCCn1ccnc1)/C(=C\c1cccnc1)NC(=O)c1ccccc1Br`: 9.44%.
As to `COc1nc2ccccc2c(=O)n1-c1ccc(C)cc1`, the “hERG current change (%, negative = inhibition) at 1uM” value came to 7.4%.
In the case of `CCn1c(=N)n(CC(O)COc2cccc(C)c2)c2ccccc21.Cl` (stereo not shown), the “hERG current change (%, negative = inhibition) at 1uM” value was determined as -16%.
The same measure for `O=c1cc(-c2ccccc2[N+](=O)[O-])oc2ccccc12`: 7.73%; for `Cc1c(CCOC(=O)CC23CC4CC(CC(C)(C4)C2)C3)sc[n+]1CC(=O)c1ccccc1.[Br-]`: -5.09%; for `Cc1cc(-c2ccccc2)cc(-c2ccccc2)[n+]1CCc1ccccc1.[O-][Cl+3]([O-])([O-])[O-]`: -78.4%.
